# Experimental data from PubChem BioAssay (NCATS).
# Results filed as inconclusive are left out. The source made the active and inactive calls. Unless noted, the call rests on the fitted dose curve; in most records, active means well fitted curve in the direction sought with a large enough effect; inconclusive means small, poorly fitted or top-dose-only effect, or another doubt; inactive means no such curve, though single readings can be large; an effect the other way counts as inactive or inconclusive.
# Experiments:
# [1] = biological target: Cytochrome P450 3A4 (Homo sapiens) (UniProt P08684); assay: qHTS Assay for Inhibitors and Substrates of Cytochrome P450 3A4 (AID 884); further: nearly all actives have a fitted effect of over 50% in size; further: potency means the concentration at half of the fitted maximal effect
# Cytochrome P450 3A4 (Homo sapiens), sequence (P08684 whole entry, looked up): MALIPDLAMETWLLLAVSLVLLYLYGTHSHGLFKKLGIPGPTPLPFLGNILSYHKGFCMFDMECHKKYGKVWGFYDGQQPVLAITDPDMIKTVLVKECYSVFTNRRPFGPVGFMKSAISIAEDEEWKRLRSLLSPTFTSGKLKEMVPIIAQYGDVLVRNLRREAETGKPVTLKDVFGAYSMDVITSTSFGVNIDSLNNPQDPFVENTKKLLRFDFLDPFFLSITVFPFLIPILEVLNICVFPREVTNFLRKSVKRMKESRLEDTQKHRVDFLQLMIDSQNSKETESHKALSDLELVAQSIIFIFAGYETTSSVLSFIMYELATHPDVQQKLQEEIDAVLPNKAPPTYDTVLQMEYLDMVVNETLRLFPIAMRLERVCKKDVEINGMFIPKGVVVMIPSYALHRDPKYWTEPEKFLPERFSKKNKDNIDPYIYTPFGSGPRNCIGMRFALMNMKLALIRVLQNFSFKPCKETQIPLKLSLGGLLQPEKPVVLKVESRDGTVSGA
# Procedure, shortened: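 20 nM human CYP3A4 with 25 uM Luciferin-PPXE (at KM) in 200 mM KPO4, preincubated 10 min with compound; NADPH regeneration started a 60 min RT reaction. Luciferin detected by luminescence, normalized to 57 uM ketoconazole as full inhibition.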
# [2] = qHTS Assay for Lipid Storage Modulators (AID 1519; calls by dose curve; further: potency means the concentration at half of the fitted maximal effect); details: Drosophila S3 cells, BODIPY lipid droplet/cell ratio, laser cytometry, cells loaded with oleic acid; for activity change, negative = inhibition: at 57.5 µM (top of the series)
# Procedure, shortened: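 Cells seeded at 5,000 per well were treated with compounds over a concentration series and loaded with oleic acid (400 uM, as added). Lipid droplet fluorescence (488 nm excitation, 500-530 nm channel) was read by laser-scanning cytometry and normalized to 20 uM Triacsin C.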
# [3] = biological target: DNA dC->dU-editing enzyme APOBEC-3G (Homo sapiens) (UniProt Q9HC16); assay: qHTS for inhibitors of Vif-A3G interactions: Validation (AID 588379); further: 0% is about no effect
# DNA dC->dU-editing enzyme APOBEC-3G (Homo sapiens), sequence (Q9HC16 whole entry, looked up): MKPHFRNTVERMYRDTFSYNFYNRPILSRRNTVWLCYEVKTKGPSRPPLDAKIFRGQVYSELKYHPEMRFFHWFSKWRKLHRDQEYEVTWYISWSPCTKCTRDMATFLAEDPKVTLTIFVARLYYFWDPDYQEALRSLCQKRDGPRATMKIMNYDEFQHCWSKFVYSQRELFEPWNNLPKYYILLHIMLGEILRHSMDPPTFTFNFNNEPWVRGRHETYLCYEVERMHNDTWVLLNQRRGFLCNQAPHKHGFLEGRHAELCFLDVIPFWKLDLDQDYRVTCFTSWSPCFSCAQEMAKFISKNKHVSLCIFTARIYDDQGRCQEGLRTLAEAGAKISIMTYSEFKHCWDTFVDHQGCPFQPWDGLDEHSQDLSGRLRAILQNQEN
# Procedure, shortened: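 HeLa cells stably expressing Vif and A3G-eYFP, 700 cells/well, incubated overnight at 37 deg C, then exposed to compound overnight at 37 deg C. Inhibition of Vif-mediated degradation read as increased yellow fluorescence (Ex 488/Em 500-530) by laser-scanning cytometry.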
# [4] = biological target: Cytochrome P450 3A4 (Homo sapiens) (UniProt P08684); assay: qHTS Assay for Activators of Cytochrome P450 3A4 (AID 885); further: nearly all actives have a fitted effect of over 65% in size
# Procedure, shortened: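 Human CYP3A4 (20 nM) with Luciferin-PPXE at 25 uM (its KM) in 200 mM KPO4; 10 min compound preincubation, then NADPH regeneration and 60 min reaction at RT. Luciferin read by luminescence; normalized to 57 uM ketoconazole full inhibition.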
# [5] = Confirmation and Secondary Assay for Modulators of Hemoglobin Beta Chain Splicing at IVS2 654 locus (AID 910);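 further: HeLa cells stably carrying EGFP split by mutant beta-globin IVS2-654 intron; per-well total GFP intensity by laser scanning cytometry after 2-day treatment; % of control where 0% means no effect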
# Procedure, shortened: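 Readout: per-well total peak green fluorescence (488 nm ex, 500–520 nm em) from objects 5–250 µm, reflecting correct splicing of an EGFP-654 reporter. Compounds were applied for 2 days at 37 °C to overnight-plated HeLa EGFP-654 cells; controls were DMSO and 500 nM IVS2-654 PNA.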
# [6] = Confirmation and Secondary Assay for Modulators of Hemoglobin Beta Chain Splicing at IVS2 705 locus (AID 930);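 further: HeLa cells stably expressing the EGFP-705 splicing reporter; GFP fluorescence per well restored by corrected splicing of the IVS2-705 intron in EGFP; % of control where 0% means no effect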
# Procedure, shortened: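 First, HeLa EGFP-705 cells are seeded at 500/well in Optimem with 2% FCS and left overnight. Next, compound or DMSO is added for 2 days. Finally wells are laser-scanned and total peak GFP intensity scored.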
# [7] = biological target: Estrogen receptor (Homo sapiens) (UniProt P03372); assay: qHTS assay for small molecule agonists of estrogen receptor alpha signaling (AID 588514; calls by dose curve;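 further: 0% = vehicle only and 100% = reference agonist; nearly all actives have a fitted effect of over 70% in size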)
# Estrogen receptor (Homo sapiens), sequence (P03372 whole entry, looked up): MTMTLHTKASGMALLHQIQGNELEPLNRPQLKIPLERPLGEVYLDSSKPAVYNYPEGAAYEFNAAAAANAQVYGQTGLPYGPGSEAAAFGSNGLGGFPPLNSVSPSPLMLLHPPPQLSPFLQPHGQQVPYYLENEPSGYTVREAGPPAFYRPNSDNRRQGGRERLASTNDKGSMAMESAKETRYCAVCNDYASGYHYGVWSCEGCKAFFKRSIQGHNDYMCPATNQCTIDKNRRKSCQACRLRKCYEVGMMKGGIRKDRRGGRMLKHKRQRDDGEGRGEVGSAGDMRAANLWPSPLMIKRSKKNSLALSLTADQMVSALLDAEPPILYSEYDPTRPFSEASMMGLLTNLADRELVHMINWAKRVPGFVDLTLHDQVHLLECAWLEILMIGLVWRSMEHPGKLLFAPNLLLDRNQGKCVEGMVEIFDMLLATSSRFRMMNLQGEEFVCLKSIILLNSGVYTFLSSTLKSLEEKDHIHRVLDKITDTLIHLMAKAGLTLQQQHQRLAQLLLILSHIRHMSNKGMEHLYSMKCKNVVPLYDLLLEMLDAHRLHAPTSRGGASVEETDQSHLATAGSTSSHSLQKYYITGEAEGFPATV
# Procedure, shortened: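 ER-alpha-UAS-bla GripTite HEK 293 cells in medium with 2% charcoal/dextran-treated FBS were treated with compound titrations at 37 C for 18 hrs; beta-lactamase reporter read by CCF4 fluorescence after 2 hrs at RT.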
# [8] = biological target: Bile acid receptor (Homo sapiens) (UniProt Q96RI1); assay: qHTS assay for small molecule antagonists of farnesoid X receptor signaling (AID 588526; calls by dose curve; further: on the % scale 0 is the no-effect control and ±100 the full control effect)
# Bile acid receptor (Homo sapiens), sequence (Q96RI1 whole entry, looked up): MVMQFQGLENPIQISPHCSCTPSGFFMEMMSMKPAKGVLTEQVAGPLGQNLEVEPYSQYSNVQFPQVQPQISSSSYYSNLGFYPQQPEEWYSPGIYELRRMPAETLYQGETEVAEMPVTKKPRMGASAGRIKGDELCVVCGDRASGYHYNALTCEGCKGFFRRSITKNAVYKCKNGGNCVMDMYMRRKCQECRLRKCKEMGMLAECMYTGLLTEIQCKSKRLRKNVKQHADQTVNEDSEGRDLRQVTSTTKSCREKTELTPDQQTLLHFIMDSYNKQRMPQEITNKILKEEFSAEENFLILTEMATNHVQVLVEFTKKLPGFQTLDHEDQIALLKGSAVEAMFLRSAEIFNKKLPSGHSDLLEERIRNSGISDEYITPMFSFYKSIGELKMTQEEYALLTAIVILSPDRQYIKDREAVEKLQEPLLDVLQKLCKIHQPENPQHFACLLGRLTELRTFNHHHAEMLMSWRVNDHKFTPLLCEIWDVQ
# Procedure, shortened: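 Beta-lactamase reporter antagonist mode: HEK293T FXR-UAS-bla cells, titrated compound, CDCA stimulation, 16 h 37 C, CCF4 dye 2 h RT. Data normalized to CDCA 50 uM and DMSO; Hill-fit IC50.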
# [9] = biological target: Bile acid receptor (Homo sapiens) (UniProt Q96RI1); assay: qHTS assay for small molecule agonists of farnesoid X receptor signaling (AID 588527; calls by dose curve;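 further: 0% = vehicle basal and 100% = reference agonist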); details: HEK293T FXR-UAS-bla, beta-lactamase ratio, 16 h; stronger effect = higher value
# Procedure, shortened: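 FXR-UAS-bla HEK293T cells (10% dialyzed FBS) preincubated 5-7 h at 37 C, then compounds at up to 92 uM for 16 h at 37 C. CCF4 beta-lactamase read-out after 2 h RT. Normalized to chenodeoxycholic acid (100 uM) and DMSO; Hill fit gave EC50 and efficacy.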
# [10] = biological target: Peroxisome proliferator-activated receptor delta (Homo sapiens) (UniProt Q03181); assay: qHTS assay for small molecule agonists of peroxisome proliferator-activated receptor delta signaling (AID 588534; calls by dose curve;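 further: 0% = DMSO basal wells and 100% = positive control agonist at 10 µM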)
# Peroxisome proliferator-activated receptor delta (Homo sapiens), sequence (Q03181 whole entry, looked up): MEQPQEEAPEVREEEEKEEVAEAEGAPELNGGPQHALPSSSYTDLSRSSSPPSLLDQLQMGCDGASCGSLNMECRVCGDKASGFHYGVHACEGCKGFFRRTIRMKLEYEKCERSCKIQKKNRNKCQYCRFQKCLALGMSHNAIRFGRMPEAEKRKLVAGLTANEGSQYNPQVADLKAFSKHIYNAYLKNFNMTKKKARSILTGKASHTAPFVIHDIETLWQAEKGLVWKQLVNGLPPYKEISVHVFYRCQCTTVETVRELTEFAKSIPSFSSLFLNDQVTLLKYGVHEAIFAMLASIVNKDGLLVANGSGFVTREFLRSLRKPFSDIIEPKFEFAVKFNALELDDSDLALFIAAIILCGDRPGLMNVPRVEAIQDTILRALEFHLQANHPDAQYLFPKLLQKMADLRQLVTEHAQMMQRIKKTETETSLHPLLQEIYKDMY
# Procedure, shortened: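 Cell-based beta-lactamase reporter assay run in agonist mode: cells seeded and incubated 5 hrs at 37 C, compounds added and incubated 18 hrs at 37 C. CCF4 dye fluorescence read after 2 hrs at RT; EC50 and efficacy from Hill fits.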
# [11] = qHTS assay for small molecule antagonists of peroxisome proliferator-activated receptor delta signaling (AID 588535; active means well fitted inhibition curve with a large enough effect in the signal ratio, with a control signal flat, not every such curve was filed as active; the % refers to the signal ratio;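 on max response: cells co-treated with a PPAR-delta agonist as stimulator during compound exposure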); details: HEK293T PPARd-UAS-bla, beta-lactamase FRET ratio, 18 h; 460 nm channel
# Procedure, shortened: (§1)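 Cell-based beta-lactamase assay in antagonist mode: 4000 HEK293T PPAR-delta-UAS-bla cells per well, 5 hr preincubation then 18 hr compound incubation at 37 C. IC50 obtained by Hill equation fitting.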
# [12] = biological target: Peroxisome proliferator-activated receptor delta (Homo sapiens) (UniProt Q03181); assay: as above
# Procedure, shortened: as §1
# [13] = biological target: Peroxisome proliferator-activated receptor gamma (Homo sapiens) (UniProt P37231); assay: qHTS assay for small molecule agonists of peroxisome proliferator-activated receptor gamma signaling (AID 588536; active means well fitted curve in the direction sought with a large enough effect in the signal ratio, with a control signal flat, not every such curve was filed as active; the % refers to the signal ratio;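 further: 0% = DMSO basal wells and 100% = rosiglitazone at 2 µM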)
# Peroxisome proliferator-activated receptor gamma (Homo sapiens), sequence (P37231 whole entry, looked up): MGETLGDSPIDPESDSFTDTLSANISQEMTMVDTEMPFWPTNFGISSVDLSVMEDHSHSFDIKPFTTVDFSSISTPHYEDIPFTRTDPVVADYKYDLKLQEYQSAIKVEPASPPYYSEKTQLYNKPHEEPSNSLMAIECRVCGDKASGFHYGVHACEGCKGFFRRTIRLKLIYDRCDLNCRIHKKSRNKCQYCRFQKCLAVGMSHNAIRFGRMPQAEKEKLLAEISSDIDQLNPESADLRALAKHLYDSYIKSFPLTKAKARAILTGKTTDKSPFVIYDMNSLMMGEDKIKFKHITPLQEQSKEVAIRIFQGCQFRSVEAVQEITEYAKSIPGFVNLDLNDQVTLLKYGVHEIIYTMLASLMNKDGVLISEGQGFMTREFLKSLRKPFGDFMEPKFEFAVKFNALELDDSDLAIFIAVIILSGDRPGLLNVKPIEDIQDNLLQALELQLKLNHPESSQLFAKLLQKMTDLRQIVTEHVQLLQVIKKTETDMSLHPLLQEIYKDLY
# Procedure, shortened: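 GeneBLAzer PPAR-gamma-UAS-bla HEK293 cells in 1% charcoal/dextran-treated FBS medium were treated 16 h at 37 C with compounds. Beta-lactamase activity was read by CCF4 ratio (460/530 nm). Response was normalized to 2 uM rosiglitazone (100%) and DMSO, then Hill-fitted for EC50 and efficacy.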
# [14] = biological target: Peroxisome proliferator-activated receptor gamma (Homo sapiens) (UniProt P37231); assay: qHTS assay for small molecule antagonists of peroxisome proliferator-activated receptor gamma signaling (AID 588537; active means well fitted inhibition curve with a large enough effect in the signal ratio, with a control signal flat, not every such curve was filed as active; the % refers to the signal ratio;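 further: reporter cells co-stimulated with 50 nM rosiglitazone agonist during compound treatment; % of control where 0% means no effect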)
# Procedure, shortened: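 Inhibitors of agonist-stimulated UAS-bla reporter activity were sought in HEK293 cells; rosiglitazone (50 nM) defined full signal and DMSO baseline. Curves fitted to Hill model gave IC50 and efficacy.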
# [15] = biological target: Vitamin D3 receptor (Homo sapiens) (UniProt P11473); assay: qHTS assay for small molecule antagonists of vitamin D receptor signaling (AID 588541; calls by dose curve;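 further: receptor activated by calcitriol during compound treatment; on the % scale 0 is the no-effect control and ±100 the full control effect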)
# Vitamin D3 receptor (Homo sapiens), sequence (P11473 whole entry, looked up): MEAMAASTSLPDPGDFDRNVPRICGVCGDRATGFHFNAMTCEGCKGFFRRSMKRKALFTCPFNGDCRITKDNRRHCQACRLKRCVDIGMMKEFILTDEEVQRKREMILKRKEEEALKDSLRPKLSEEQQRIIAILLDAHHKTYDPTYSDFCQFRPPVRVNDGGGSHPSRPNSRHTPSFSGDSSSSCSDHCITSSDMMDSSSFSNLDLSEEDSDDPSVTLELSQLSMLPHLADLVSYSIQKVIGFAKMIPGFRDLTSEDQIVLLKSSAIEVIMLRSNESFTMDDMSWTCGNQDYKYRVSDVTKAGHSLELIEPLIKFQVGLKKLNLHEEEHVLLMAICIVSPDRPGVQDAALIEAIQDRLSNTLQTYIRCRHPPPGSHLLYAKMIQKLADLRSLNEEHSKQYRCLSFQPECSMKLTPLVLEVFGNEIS
# Procedure, shortened: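 Antagonist-mode beta-lactamase reporter assay: HEK293T VDR-UAS-bla cells were exposed to titrated compound alongside 1-alpha,25-dihydroxyvitamin D3 at 3 nM final for 16 h. Values were normalized to the 50 nM agonist control and DMSO basal, with IC50 and efficacy from Hill equation fits.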
# [16] = biological target: Vitamin D3 receptor (Homo sapiens) (UniProt P11473); assay: qHTS assay for small molecule agonists of vitamin D receptor signaling (AID 588543; calls by dose curve;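 further: 0% = DMSO basal and 100% = reference agonist control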)
# Procedure, shortened: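 VDR-UAS-bla HEK293T cells, 2000/well, 2% charcoal-stripped FBS; compound titration 16 h at 37 C; CCF4 beta-lactamase ratio read. Normalized to 50 nM 1-alpha,25-dihydroxyvitamin D3 (100%) and DMSO; Hill fit gives EC50, efficacy.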
# [17] = qHTS assay for small molecule agonists of retinoid X receptor alpha signaling (AID 588544; calls by dose curve;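 on activation: 0% = DMSO basal wells and 100% = reference agonist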); details: HEK293T RXRa-UAS-bla, beta-lactamase reporter, 18 h; 530 nm emission
# [18] = biological target: Retinoic acid receptor RXR-alpha (Homo sapiens) (UniProt P19793); assay: as above
# Retinoic acid receptor RXR-alpha (Homo sapiens), sequence (P19793 whole entry, looked up): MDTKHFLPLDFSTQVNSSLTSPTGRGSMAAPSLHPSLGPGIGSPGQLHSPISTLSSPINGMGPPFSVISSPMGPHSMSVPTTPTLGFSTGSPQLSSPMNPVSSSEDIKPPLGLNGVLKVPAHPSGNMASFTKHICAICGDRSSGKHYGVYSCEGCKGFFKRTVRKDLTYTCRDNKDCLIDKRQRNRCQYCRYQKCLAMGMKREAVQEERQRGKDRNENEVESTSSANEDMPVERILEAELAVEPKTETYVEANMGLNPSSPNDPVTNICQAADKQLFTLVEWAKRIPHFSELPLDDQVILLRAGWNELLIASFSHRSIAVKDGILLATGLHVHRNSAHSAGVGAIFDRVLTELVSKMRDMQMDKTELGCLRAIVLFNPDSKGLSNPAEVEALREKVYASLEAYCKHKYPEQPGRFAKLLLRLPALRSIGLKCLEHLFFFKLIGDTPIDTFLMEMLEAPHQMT
# [19] = qHTS assay for small molecule antagonists of retinoid X receptor alpha signaling (AID 588546; active means well fitted inhibition curve with a large enough effect in the signal ratio, with a control signal flat, not every such curve was filed as active; the % refers to the signal ratio;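 further: cells stimulated with 9-cis-retinoic acid as agonist; on the % scale 0 is the no-effect control and ±100 the full control effect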); details: HEK293T RXRa-UAS-bla, beta-lactamase ratio, antagonist mode; measured here: W530 green channel, cytotoxicity proxy
# Procedure, shortened: (§2)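 Beta-lactamase reporter inhibition, read as CCF4 fluorescence ratio (ex 405, em 460/530 nm) after 2 h at RT. HEK293T UAS-bla cells, 2500/well, were stimulated with 9-cis-RA at 500 or 100 nM final alongside test compound for 18 h at 37 C.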
# [20] = biological target: Retinoic acid receptor RXR-alpha (Homo sapiens) (UniProt P19793); assay: as above; details: HEK293T RXRa-UAS-bla, beta-lactamase ratio, antagonist mode
# Procedure, shortened: as §2
# [21] = biological target: Thyroid hormone receptor beta (Homo sapiens) (UniProt P10828); assay: qHTS assay for small molecule antagonists of thyroid hormone receptor beta signaling (AID 588547; active means well fitted inhibition curve with a large enough effect in the signal ratio, with a control signal flat, not every such curve was filed as active; the % refers to the signal ratio;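 further: cells stimulated with 0.4 nM T3 agonist during compound exposure; on the % scale 0 is the no-effect control and ±100 the full control effect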); details: TR-UAS-bla HEK293, beta-lactamase ratio, antagonist mode, 18 h
# Thyroid hormone receptor beta (Homo sapiens), sequence (P10828 whole entry, looked up): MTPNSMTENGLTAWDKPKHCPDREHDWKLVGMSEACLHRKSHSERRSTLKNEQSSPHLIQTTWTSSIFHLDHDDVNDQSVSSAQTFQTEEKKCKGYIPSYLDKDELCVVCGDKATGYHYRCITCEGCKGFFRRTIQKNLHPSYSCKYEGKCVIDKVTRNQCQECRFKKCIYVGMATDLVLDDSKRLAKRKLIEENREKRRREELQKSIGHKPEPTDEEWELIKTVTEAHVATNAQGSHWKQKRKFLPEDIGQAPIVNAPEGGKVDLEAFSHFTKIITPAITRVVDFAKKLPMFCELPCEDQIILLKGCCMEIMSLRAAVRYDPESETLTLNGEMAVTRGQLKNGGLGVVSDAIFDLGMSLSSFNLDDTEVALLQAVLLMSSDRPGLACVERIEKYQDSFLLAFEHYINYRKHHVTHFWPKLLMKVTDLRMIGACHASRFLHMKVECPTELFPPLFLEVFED
# Procedure, shortened: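 Inhibition of T3-driven (0.4nM final) beta-lactamase reporter activity was measured over 0.59 nM to 92 uM compound after 18 h at 37 C. The cells were GripTite HEK293 TR-UAS-bla in charcoal/dextran-stripped serum, with CCF4 ratio read-out and IC50 from Hill fits.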
# [22] = qHTS assay for small molecule agonists of the antioxidant response element (ARE) signaling pathway (AID 651741; active means well fitted activation curve with a large enough effect in the signal ratio; the % refers to the signal ratio; further: % of control where 0% means no effect)
# Procedure, shortened: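 Seeding 2,000 ARE-bla HepG2 cells per well preceded a 5 h incubation at 37 C/5% CO2 and a 16 h compound exposure at 37 C. Beta-lactamase reporter activity was then quantified by fluorescence after 2 h with LiveBLAzer B/G FRET substrate.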
# [23] = qHTS assay for small molecule activators of the p53 signaling pathway (AID 651743; active means well fitted activation curve with a large enough effect in the signal ratio, not every such curve was filed as active; the % refers to the signal ratio; further: % of control where 0% means no effect); details: HCT-116 p53RE-bla, beta-lactamase FRET ratio, 16 h; activation: stronger effect = higher value
# Procedure, shortened: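 Screen for p53 pathway agonists uses stably transfected p53RE-bla HCT-116 cells, 4,000 per well, treated 16 h at 37 C with compounds in DMSO.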
# [24] = qHTS assay for small molecule activators of the nuclear factor-kappa B (NF-kB) signaling pathway (AID 651749; active means well fitted activation curve with a large enough effect in the signal ratio; the % refers to the signal ratio; further: % of control where 0% means no effect); details: NF-kB-bla ME-180 cells, beta-lactamase FRET ratio, 16 h; activation: stronger effect = higher value
# Procedure, shortened: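 Stably transfected ME-180 line; NF-kB response element upstream of beta-lactamase. Treatment: compound or DMSO, 16 hr. Detection: fluorescent FRET substrate.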
# [25] = biological target: Peroxisome proliferator-activated receptor alpha (Homo sapiens) (UniProt Q07869); assay: qHTS assay for small molecule agonists of the peroxisome proliferator-activated receptor alpha (PPARalpha) signaling pathway (AID 651778); details: PathHunter PPARalpha complementation, chemiluminescence, 6 h; stronger effect = higher value; further: % of control where 0% means no effect
# Peroxisome proliferator-activated receptor alpha (Homo sapiens), sequence (Q07869 whole entry, looked up): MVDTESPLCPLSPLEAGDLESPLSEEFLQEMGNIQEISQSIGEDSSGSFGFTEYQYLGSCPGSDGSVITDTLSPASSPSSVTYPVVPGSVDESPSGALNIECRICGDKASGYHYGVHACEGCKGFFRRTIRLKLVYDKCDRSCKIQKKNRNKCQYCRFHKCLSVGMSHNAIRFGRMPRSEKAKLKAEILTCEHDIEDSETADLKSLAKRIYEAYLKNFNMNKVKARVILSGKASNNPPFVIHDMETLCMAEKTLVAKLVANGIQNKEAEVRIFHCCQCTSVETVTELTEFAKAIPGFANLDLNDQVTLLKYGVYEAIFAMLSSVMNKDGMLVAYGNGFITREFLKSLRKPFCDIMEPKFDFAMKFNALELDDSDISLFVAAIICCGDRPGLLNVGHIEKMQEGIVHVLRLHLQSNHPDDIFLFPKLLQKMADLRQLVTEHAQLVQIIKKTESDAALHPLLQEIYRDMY
# Procedure, shortened: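 Chemiluminescence from complemented enzyme reported PPARalpha activation in cells after 6 hr of compound treatment at 37 C. The detection reagent was incubated for 60 min at room temperature, and compounds were scored as agonists.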
# [26] = qHTS assay for small molecule agonists of the antioxidant response element (ARE) signaling pathway measured by Nrf2-dependant transcriptional activity - cell viability counter screen (AID 720653; active means well fitted curve in the direction sought with a large enough effect in the repeat runs; an effect the other way counts as inactive or inconclusive; further: on the % scale 0 is the no-effect control and ±100 the full control effect); details: ARE-bla HepG2 viability, CellTiter-Glo ATP luminescence, 16 h; stronger effect = lower value
# Procedure, shortened: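 Cytotoxicity counter screen: intracellular ATP quantified by CellTiter-Glo luminescence in the same ARE-bla HepG2 plates, after 16 h compound exposure and a 2 h beta-lactamase substrate step.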
# [27] = qHTS assay for cell viability of HEK293 cells (AID 743288); details: ATP luminescence (CellTiter-Glo), 18 h; max response: stronger effect = lower value; further: on the % scale 0 is the no-effect control and ±100 the full control effect; nearly all actives have a fitted effect of over 50% in size
# Procedure, shortened: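 Parental HEK293 cells, 2,000 per well, preincubated at least 5 h at 37 C, then exposed to compounds in DMSO for 18 h at 37 C. Viability by CellTiter-Glo ATP luminescence after 30 min at room temperature.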
# [28] = qHTS assay for cell viability of the p53RE-bla HCT-116 cell line (AID 743292); further: on the % scale 0 is the no-effect control and ±100 the full control effect; nearly all actives have a fitted effect of over 55% in size
# Procedure, shortened: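 Viability of compound-treated p53RE-bla HCT-116 cells is taken from ATP-dependent luciferase luminescence. Treatment lasts 16 h at 37 C after a 5 h settling period; detection follows 30 min at room temperature.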
# [29] = measured here: cell count channel max response
# [30] = measured here: lipid channel max response
smiles,measurement,setting,value
CC[C@H]1C2CC3[C@@H]4N(C)c5ccccc5[C@]45C[C@@H](C2[C@H]5O)N3[C@@H]1O (stereo partly specified),Potency,[1],inactive
same,"activity change, negative = inhibition",[2],-0.775% (inactive)
same,max response,[2]; [29],15.3%
same,max response,[2]; [30],14.3%
same,outcome,[3],inactive
CC(=O)OC1C[C@@]2(C)C(c3ccoc3)C[C@H]3O[C@@]32[C@@]2(C)C(=O)C(O)=C3C(C)(C)C(=O)C=C[C@]3(C)C12 (stereo partly specified),Potency,[1],0.398 µM (active)
same,Potency,[4],inactive
same,Potency,[5],inactive
same,Potency,[6],inactive
same,Potency,[2],15.8 µM (active)
same,max response,[2]; [29],-2.69%
same,max response,[2]; [30],-67.6%
CCC12CCCN3CCC4(c5ccc(OC)c(O)c5N(C(C)=O)C4CC1)C32 (stereo unspecified),Potency,[1],15.8 µM (active)
same,Potency,[4],inactive
same,"activity change, negative = inhibition",[2],-0.564% (inactive)
same,max response,[2]; [29],14.6%
same,max response,[2]; [30],12.8%
same,outcome,[3],inactive
CC(C)OC(=O)Nc1cccc(Cl)c1,Potency,[1],inactive
same,Potency,[5],inactive
same,Potency,[6],inactive
same,"activity change, negative = inhibition",[2],8.95% (inactive)
same,max response,[2]; [29],5.17%
same,max response,[2]; [30],15.8%
same,Potency,[7],inactive
same,outcome,[8],inactive
same,activation,[9],2.06% (inactive)
same,outcome,[10],inactive
same,max response,[11],2.77%
same,Potency,[12],inactive
same,outcome,[13],inactive
same,Potency,[14],inactive
same,outcome,[15],inactive
same,outcome,[16],inactive
same,max response,[17],-7.86%
same,Potency,[18],inactive
same,max response,[19],-4.63%
same,max response,[20],4.34% (inactive)
same,activity change % (negative = inhibition),[21],12.8% (inactive)
same,Potency,[22],inactive
same,activation,[23],1.93% (inactive)
same,activation,[24],0.165% (inactive)
same,max response,[25],-1.91% (inactive)
same,max response,[26],-10.2% (inactive)
same,max response,[27],-6.02% (inactive)
same,Potency,[28],inactive
